Source: the OligoGym collection

Molecular target: AP1S1
Test: pooled miR-30 sensor sort-seq; sequence = guide strand
Settings: shRNA
Note: reference of the scale not given here.

Row | Sequence | sensor-assay potency score (higher = more potent)
1 | TTGTCTAAGAGCTCCACGTATC | -1.02
2 | TATCTCTTATAGACAACTTTGA | -1.08
3 | TTGAAGATGATGTCCAGCTCGC | 0.319
4 | TCCAGCTCGCACACACTGCCAA | -0.956
5 | TTCCGTTCCTTGTCCGAAGTGG | 0.268

Molecular target: AP2B1
Test: as above
Settings: shRNA

Row | Sequence | sensor-assay potency score (higher = more potent)
6 | AATAGTATAAACATTGTTGTTT | -0.183
7 | TCGAACAAAGTCAACATCCACC | -0.757
8 | TTGTTTTTCACAGCCACCTGGA | -0.558
9 | TAATCTGAAACTGAAGTTCATT | -0.631
10 | TCATCCTTCAAGCACTTGCGGA | -1.05
11 | TTTAGTTCAAATATTTCTCCTT | 0.5
12 | TTCTGTAATTTTGTCTACCCGG | -1.02
13 | TTTCTAGTAACTCATCTGCATT | -1.34
14 | TTCATCGTGAAAACCCTCCAGG | -0.0807
15 | TAGAAGATCACCTTGAGAGGGG | 0.529
16 | TTGTTTTGCAACTTGCTGGAAA | -0.458
17 | TTGTTGTTTTGCAACTTGCTGG | -0.34
18 | TTAGTTCAAATATTTCTCCTTT | 0.546
19 | TTCATTAGGACTTTTACCGCTG | 0.615
20 | TAAATGACATTCCTTAATCTGA | -0.695
21 | TAACAATTCTAGAAACTTCATT | -0.559
22 | TAGCATATTCTTTCAGTTCTGC | 0.583
23 | TAGAGAATCCAGAAATCCCTGA | 0.164
24 | AAAGAGAGAACTAACATCCTTC | 0.773
25 | TTTCAGTTCTGCCAGAACCTGA | -0.77
26 | TAGTTCCAGATTGTCAGTCTGC | -0.496
27 | TTCAGATCAAGTAAGTTGCTGT | 1.15
28 | TTTCATTGTTGAGTTCAGCTTT | 0.578
29 | TATTGTAGTAGTCAGAATCCTT | 0.0218
